# ± gives the standard deviation of the averaged measurements. Whole data set: some 33,000 sequences, median “E-score (rank enrichment, -0.5 to 0.5)” near -0.0075, cut for the highest 2% near 0.23. The full list was thinned out, with the highest values kept by preference.
# System: WT Max(13-93) synthetic (M65Nle)
# Experiment: PBM 8-mer E-score (E-score (rank enrichment, -0.5 to 0.5)); higher = stronger preferential binding
# Method: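 Protein binding microarray (universal PBM chip covering all 10-mers in fixed probe flanks) with chemically synthesized human Max(13-93) bHLH-LZ analogs (not full-length Max) bearing noncanonical residues (hArg, Tha, Aib, Nle at 65) and aromatic Cys staples. Read-out per 8-mer (and its reverse complement): E-score (rank-based enrichment, -0.5 to 0.5) and Z-score of median probe intensity.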
row,Sequence,PBM 8-mer E-score
1,CCGCCTCA,-0.108 ± 0.14
2,CAGAACCA,-0.0491 ± 0.0095
3,TCGGGCCA,-0.185 ± 0.0072
4,ATAATTCG,0.147 ± 0.059
5,GACATATA,0.0052 ± 0.075
6,CATTATTC,0.137 ± 0.063
7,ATATTAGC,0.124 ± 0.022
8,AACCCCCT,-0.12 ± 0.022
9,GCTTTTAA,-0.0112 ± 0.043
10,GTGGTGCA,0.0246 ± 0.1
11,ATGACAGG,0.0387 ± 0.051
12,ACGTTATG,0.24 ± 0.0059
13,GAACATGC,0.164 ± 0.015
14,CACGGTGC,0.0526 ± 0.033
15,CGCTAAGC,-0.187 ± 0.092
16,ATCATGTC,0.186 ± 0.057
17,GATAAAAA,0.242 ± 0.021
18,ATCTTGGA,-0.118 ± 0.068
19,CAGTGTCG,-0.18 ± 0.018
20,AACAAAAA,0.113 ± 0.021
21,GATGCATA,0.0327 ± 0.027
22,CACGTGCA,0.4864 ± 0.0015

row,Sequence,PBM 8-mer E-score
1,CATGCGTA,0.346 ± 0.038
2,CTATCTGC,-0.0743 ± 0.063
3,CAAGTATA,0.0775 ± 0.011
4,CGCGAGAA,-0.0592 ± 0.072
5,AATACCAG,-0.0097 ± 0.088
6,AACCAAGA,0.113 ± 0.036
7,CTACATTC,0.0193 ± 0.054
8,TCATTGCA,0.0909 ± 0.036
9,CAAACCTA,0.0613 ± 0.11
10,ATTAAGTA,0.259 ± 0.051
11,GCCAATCA,0.0501 ± 0.062
12,GGAAAAGA,0.0579 ± 0.031
13,TGGGCACA,0.0612 ± 0.062
14,CCGTGTGC,-0.0611 ± 0.063
15,GCAGGATA,-0.184 ± 0.065
16,GCGATGTA,-0.0179 ± 0.03
17,CACACGTA,0.0918 ± 0.056
18,GGTTAGGA,0.0556 ± 0.043
19,GTATTTTA,0.0179 ± 0.13
20,AGGAGGAC,-0.0293 ± 0.04
21,CACGGTAG,-0.0473 ± 0.022
22,AACAATGC,0.161 ± 0.14

row,Sequence,PBM 8-mer E-score
1,ATTTGTTA,0.0868 ± 0.01
2,CTTAATGA,0.0202 ± 0.07
3,CGCGTGTC,0.232 ± 0.011
4,GGCCTTTA,0.0556 ± 0.0086
5,CGCGTGAG,0.0752 ± 0.04
6,CAGTCTGC,-0.0522 ± 0.01
7,CCGTGGCG,-0.147 ± 0.07
8,CCACGTTA,0.3 ± 0.019
9,ACATGAGA,0.146 ± 0.056
10,CAGCATAC,0.0204 ± 0.073
11,ACGTGTGC,0.348 ± 0.0039
12,GGACCTCC,-0.149 ± 0.028
13,ATCGACAA,-0.0231 ± 0.046
14,ATTAACAG,0.0545 ± 0.024
15,ATAGAGAT,0.0666 ± 0.018
16,CCCATGTA,0.0146 ± 0.049
17,ATGCATTA,0.265 ± 0.055
18,AACCATGT,0.2698 ± 0.00089
19,CTATGTTA,0.16 ± 0.052
20,AGGTCTTG,-0.116 ± 0.084
21,CTACCTAA,0.0741 ± 0.11
22,AGCACATG,0.343 ± 0.004

row,Sequence,PBM 8-mer E-score
1,CATATGCG,0.252 ± 0.015
2,CCTGTCGA,0.00438 ± 0.055
3,ATGATTAA,0.0011 ± 0.15
4,ACATGGGG,0.273 ± 0.033
5,AGAAACTC,-0.0484 ± 0.078
6,ATGCGCAA,0.1417 ± 0.00042
7,CCCCGCCC,0.369 ± 0.062
8,ACGAAGTG,0.00194 ± 0.018
9,ACAATGTA,0.239 ± 0.034
10,CCCGCCCC,0.285 ± 0.14
11,TAATGACA,0.256 ± 0.013
12,ATGCGATG,0.054 ± 0.083
13,CTGCTAAC,-0.118 ± 0.073
14,ATTAAACA,0.095 ± 0.031
15,CTGTAACA,0.044 ± 0.048
16,ATGCATCA,0.254 ± 0.0073
17,AATCATGC,0.168 ± 0.0099
18,AATACAAT,0.0116 ± 0.074
19,AAAATCAA,0.0163 ± 0.098
20,GGAGCTTA,-0.168 ± 0.098
21,CCTAAACG,-0.145 ± 0.043
22,ATAACGTG,0.261 ± 0.046
